Bioassay records (PubChem BioAssay)
Pf Dd2 inh: blocks in vitro growth of P. falciparum Dd2 | P. falciparum Dd2 growth, SYBR Green, 72 h | Potency, µM (titrated, usually from 28.9 µM), for the others: at the top dose activity, negative = inhibition, actives largely listed as inhibitors | 120,000 tested, 4.3% active; active = well fitted inhibition curve with a large enough effect;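 also: plate controls were DMSO vehicle for no effect and reference drug for full effect; nearly all actives have a fitted effect of over 65% in size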
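Infected erythrocytes (Dd2, 0.3% parasitemia, 2.5% hematocrit final) are added to compound in RPMI-1640/Albumax II medium, grown 72 h at 37C in low oxygen, then lysed with saponin/Triton-X containing SYBR Green and read by fluorescence.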
The depositor's hits bear a star; i = inactive; [ ] = remark or other dose. This is one part of a sample in which hits are shown more often than they occur. Potency is read from the fitted curve at half-maximal effect.

SMILES	Pf Dd2 inh
O=C(c1ccc(F)cc1)N1CCC(OC2CCN(Cc3ccccc3)CC2)CC1	11.2µM*
CN1C(=O)CC[C@]2(C(=O)N3CCCCCC3)CCCC[C@@H]12	-3.3%
CCCCc1cc(C[C@@H]2C[C@H](NC(C)=O)C2(C)C)no1	i
COC(=O)c1cc2oc3ccccc3c2n1CC(=O)Nc1ccc(F)c(Cl)c1	8.9%
O=C(c1ccncc1)N1CCC(Oc2ccc(-c3noc(-c4ccccc4)n3)cc2)C1 (configuration not stated)	-4.0%[5.79 µM]
COc1cc(CC2(CCC(=O)N3CCC(c4ccc(F)cc4)C3)CCC(=O)N2)ccc1F (configuration not stated)	-5.7%
O=C1CC(c2ccccc2)N(Cc2ccc3[nH]ccc3c2)CCCCCN1 (configuration not stated)	7.94µM*
O=C(Cn1c(=O)n(Cc2ccco2)c(=O)c2ccccc21)Nc1ccc(Cl)cc1Cl	26.7%
O=C(c1ccoc1)N1CCC2(CC1)N=C(c1ccccc1)NO2	-15.2%
CCCCN(CC)CCNC(=O)c1cc2c(=O)[nH]c3ccccc3c2n1C	i
CN1CCN(c2nc3c(S(=O)(=O)c4ccc(Cl)cc4)nnn3c3ccsc23)CC1	10µM*
Cc1cccc(OCC(O)Cn2c(=N)n(CCN3CCCCC3)c3ccccc32)c1 (configuration not stated)	10µM*
Cc1nn(CC(=O)N2CC[C@H](CO)[C@H](O)C2)c(=O)c2ccccc12	-4.6%
COc1ccccc1N1CCN(S(=O)(=O)c2cc(-c3cc(C)no3)ccc2C)CC1	-3.7%
Cc1ccc(Nc2nc3c(S(=O)(=O)c4ccccc4)nnn3c3ccsc23)c(C)c1	18.5%
Cc1cn(C)c(CC(=O)Nc2cccc(Cl)c2C)c1C(=O)O	-9.4%
Cc1c(O)cccc1C(=O)N1CCC2(CC1)Nc1ccccc1NC2=O	-25.0%
Cc1cccc(CNC(=O)CN2CC(C)Sc3ccccc32)c1 (configuration not stated)	-10.2%
COC(=O)c1c(-c2ccc(Cl)cc2)noc1N1CCN(c2ccccc2F)CC1	29.7%
CN1C[C@H]2CN(Cc3cn(C)c4ccccc34)CCN2C1=O	-28.0%[44.1 µM]
Cc1cnc(CCNC(=O)NC(C)(C)C)n1Cc1ccccc1	3.98µM*
CCOc1ccc(C(=O)Nc2ccc3ncnc(N4CCCCC4)c3c2)cc1	i
COc1cc(OC)c(NC(=O)CCc2c(C)nc3cc(-c4ccccc4OC)nn3c2C)cc1Cl	1.5%
CCOC(=O)c1cnc2ccc(OC)cc2c1NCCc1ccc(OC)c(OC)c1	1µM*
COc1ccc(Cn2c(=O)c3ccccc3n3c(-c4cccc(OC)c4OC)nnc23)cc1	i
SMILES	Pf Dd2 inh
CCC(COC)NC(=O)c1c(C)noc1-c1cc(OC)c(OC)c(OC)c1 (configuration not stated)	i
O=C(c1ccccc1)N1CCN(c2cc(-c3ccc(Cl)cc3)[nH]n2)CC1	i
CCc1ccc(S(=O)(=O)c2nnn3c2nc(Nc2ccc(F)cc2)c2cc(Cl)ccc23)cc1	1.26µM*
COC(=O)c1ccc2nc(CO[C@H]3CN(Cc4cccc(C#N)c4)C[C@H]3F)[nH]c2c1	-1.9%[44.1 µM]
COc1ccc(Nc2nc(-c3c(C)noc3C)cc3cc(CO)oc23)cc1OC	7.94µM*
COc1ccc(CNC(=O)Cn2c(N3CCc4ccccc4C3)nc(C)cc2=O)cc1	8.91µM*
CCCc1nc(C(=O)N2C[C@H](c3cccc(OC)c3)[C@@H](N)C2)cs1	i
CC(C)Cn1c(CN2CCSCC2)cnc1S(=O)(=O)Cc1ccccc1	-22.3%
CC1=C[C@@H](CN2C(=O)C(C)=C(C)C2=O)[C@H](C(C)C)C[C@H]1Cc1nc2c(C)cccc2[nH]1	i
COc1cccc(CCC(=O)N2CCCN(c3cc(-c4ccc(C)c(C)c4)[nH]n3)CC2)c1	-6.5%
CSc1ncc(C(=O)Nc2cccc(C)c2C)c(-c2ccccc2)n1	55.9%
CNC(=O)[C@@H](C1CC1)N1CCC[C@H]1C(=O)N1CCC(C)CC1	-3.3%[44.1 µM]
O=C(c1ccccc1Cl)N1C[C@@H](CO)[C@H](c2ccncc2)C1	-5.9%
COc1ccc(CN2C[C@@H](CO)[C@H](c3ccncc3)C2)cc1	-25.0%
Cc1ccc(CNC(=O)Cn2nc3n(c2=O)CCCCC3)cc1	30.3%
COc1ccc(CN2CC3(CCN(S(=O)(=O)Cc4ccccc4F)CC3)C2=O)cc1	-1.0%
COc1ccc2cc1Nc1ccc(cc1)C[C@H](NCc1cccc(C(=O)O)c1)C(=O)N(C)[C@H](C(=O)Nc1ccccc1OCc1ccccc1)C2	2µM*
COc1ccc(-c2cn3c(n2)sc2cc(C(=O)Nc4cc(Cl)ccc4C)ccc23)cc1	-15.6%
COc1ccc(C(=O)NCCc2ncc(C)n2Cc2ccc(F)cc2)cn1	-11.3%
O=C(Nc1ccc(Oc2ccccc2)cc1)N[C@H]1CO[C@H]2[C@@H]1OC[C@@H]2n1cc(-c2ccccn2)nn1	-21.9%
CCCOc1ccc(C(=O)N(Cc2ccco2)Cc2ccco2)cc1	24.2%
Cc1cc(CN2CC3(C2)C(=O)Nc2ccccc23)no1	-1.0%[44.1 µM]
CCN(CCCNC(=O)C1CCN(c2cn[nH]c(=O)c2)C1)c1ccccc1 (configuration not stated)	-23.4%
NCc1cccc(-c2ccc3c(c2)C(=O)N2CC[C@H](NC(=O)NC4CCCCC4)[C@H]2C(=O)N3)c1	-9.1%
Cc1ccc(-c2ccc(=O)n(CC(=O)NC(C)c3ccccc3)n2)cc1 (configuration not stated)	0.2%
SMILES	Pf Dd2 inh
NC(=O)CO[C@@H]1CO[C@H]2[C@@H]1OC[C@@H]2NC(=O)Nc1cccc2ccccc12	6.0%[44.1 µM]
O=C1NC2(CCN(Cc3ccsc3)CC2)COc2ccccc21	3.16µM*
CC(=O)NC1(C)CN(c2cccc(C(F)(F)F)c2)C1	-3.8%[44.1 µM]
CN(C)CCNC(=O)c1cc(-c2ccc(F)cc2)cc2ncn(C)c12	i
CN(Cc1cccnc1)Cc1nc(C2(O)CCN(Cc3ccc(F)cc3)CC2)cs1	i
CC(=O)c1ccc(NC(=O)CC2Nc3cccc4cccc(c34)NC2=O)cc1 (configuration not stated)	-0.9%
O=C(c1ccc2c(c1)OCO2)N1CCC2(CC1)CC(c1cccc(C(F)(F)F)c1)=NO2	-14.9%
CCCCn1cc(S(=O)(=O)c2ccc(OC)cc2)c(=O)c2cc(F)c(N3CCOCC3)cc21	11.2µM*
Cc1cc(C)n(Cc2cc(C(=O)N(C)CCOc3ccccc3)n[nH]2)n1	-11.1%
COc1ccc(CN2C[C@H]3CN(Cc4cc(OC)c(OC)c(OC)c4)CCN3C2=O)cc1	i
COc1ccccc1NC(=O)c1cc2c(n1C)CCN(Cc1ccc(F)cc1)C2	-10.5%
COc1ccc(CNC(=O)C2Cc3cc(S(=O)(=O)N4CCCCCC4)ccc3N2C(C)=O)cc1 (configuration not stated)	52.6%
CN(C)c1cccc(C(=O)N2CCNc3cnc(Nc4cccc(C(F)(F)F)c4)nc3C2)c1	7.94µM*
OC[C@@H]1CNC[C@H]1c1nc(C2CC2)no1	13.3%
COc1ccc([N+](=O)[O-])cc1NC(c1nnc(-c2ccccc2)o1)c1ccccc1F (configuration not stated)	12.6µM*
COc1ccc(N2CC3CCC(C2)N3Cc2cccc(-c3cccnc3)c2)cc1	11.2µM*
CC1CCCN(C(=O)CCS(=O)(=O)c2cc3c(cc2Cl)NC(=O)CO3)C1 (configuration not stated)	11.4%
O=C(CCC1N=C2c3ccccc3N=C(SCc3cccc(Cl)c3)N2C1=O)NCCc1ccccc1 (configuration not stated)	38.0%
